Results on 14 molecules are retold here after PubChem BioAssay (NCI).

This is part of a sample that, as a whole, favours compounds with a hit. Of some 83,000 tested, about 20% had one in any assay.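 Activity criterion: percent growth below 10, measured after cells in 96-well plates were exposed to a single compound concentration for 48 hours.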 A number with no mark means an inactive call. Calls of active or inactive are those of the source.

Among the test systems are SR leukemia; RPMI-8226 leukemia; OVCAR-8 ovarian; OVCAR-5 ovarian; OVCAR-4 ovarian; SK-OV-3 ovarian; IGROV1 ovarian; OVCAR-3 ovarian; HS 578T breast; NCI/ADR-RES ovarian.
Assay in all cases: NCI-60 one-dose screen, 48 h (100 = growth as untreated, 0 = no growth, -100 = all killed)
Details in all cases: 10 µM unless noted

As to `NC1=NC(SCc2ccccc2CCl)c2ncn(Cc3ccccc3CCl)c2N1` (stereo not given), the growth in the test with SR leukemia was 9.1% (active); in the test with RPMI-8226 leukemia, 76.7%; with OVCAR-8 ovarian it was 22.8%; in the test on OVCAR-5 ovarian, 110%; with OVCAR-4 ovarian, 42.9%; in the test with SK-OV-3 ovarian, 89.7%. The growth in the test on IGROV1 ovarian was -26.3% (active); in the test with OVCAR-3 ovarian it was 2.22% (active); with HS 578T breast, 33.8%; in the test on NCI/ADR-RES ovarian, 69%.
Regarding `c1ccc(Nc2nc(Nc3ccccc3)nc(Nc3ccccc3)n2)cc1`, the growth in the test with SR leukemia is 69.8%; in the test with RPMI-8226 leukemia, 74.5%; with OVCAR-8 ovarian, 92.2%; with OVCAR-5 ovarian it was 97.1%; with OVCAR-4 ovarian it was 81.2%; in the test with SK-OV-3 ovarian it was 92.7%. Further, the growth was 62.5% with IGROV1 ovarian, 96.4% in the test with OVCAR-3 ovarian, 107% with HS 578T breast and 77.9% in the test on NCI/ADR-RES ovarian.
As to `CCCCOc1ccc(/C=C2/SC(N3CCCC3)=NC2=O)cc1`, the growth is 91.1% in the test with SR leukemia; 84.8% in the test with RPMI-8226 leukemia; 99.7% in the test with OVCAR-8 ovarian; 90.1% with OVCAR-5 ovarian; 80.6% in the test on OVCAR-4 ovarian; 96.9% in the test on SK-OV-3 ovarian. Further, the growth in the test on IGROV1 ovarian is 95.1%; in the test on OVCAR-3 ovarian it was 106%; with HS 578T breast, 116%; with NCI/ADR-RES ovarian, 90.8%.
Turning to `O=C(Oc1ccccc1[N+](=O)[O-])C1CCCN1C(=O)OCc1ccccc1` (stereo not given), the growth is 82.4% in the test on SR leukemia; 97.3% with RPMI-8226 leukemia; 97.5% in the test on OVCAR-8 ovarian; 109% in the test with OVCAR-5 ovarian; 103% in the test on OVCAR-4 ovarian; 108% with SK-OV-3 ovarian. The growth with IGROV1 ovarian was 109%; with OVCAR-3 ovarian, 110%; with HS 578T breast it was 112%; in the test with NCI/ADR-RES ovarian it was 92.7%.
Take `CCOC(=O)C1=C(C)NC(C)=C(C(=O)OCC)C1(C)C`: the growth is 90.6% with SR leukemia; 94.8% with RPMI-8226 leukemia; 102% in the test on OVCAR-8 ovarian; 99.7% with OVCAR-5 ovarian; 101% with OVCAR-4 ovarian; 110% in the test on SK-OV-3 ovarian. Besides, the growth with IGROV1 ovarian is 131%; in the test with OVCAR-3 ovarian, 112%; in the test on HS 578T breast it was 107%; with NCI/ADR-RES ovarian, 122%.
In the case of `C=CCn1cc(-c2nc3ccccc3s2)c2cc(-c3ccc4c5c(cccc35)C(=O)N(CCN3CCNCC3)C4=O)ccc21`, the growth in the test on SR leukemia was 4.31% (active); in the test on RPMI-8226 leukemia it was 46.7%; in the test with OVCAR-8 ovarian, 13.7%; in the test on OVCAR-5 ovarian it was 90.3%; in the test with OVCAR-4 ovarian it was 88.5%; in the test on SK-OV-3 ovarian, 101%. Further, the growth was 68.1% with IGROV1 ovarian, 105% in the test with OVCAR-3 ovarian, 91.8% with HS 578T breast and 83.1% in the test with NCI/ADR-RES ovarian.
On to `Cc1c(C(=N)C(C#N)C#N)c(=N)oc2c1ccc1ccccc12`, for which the growth in the test on SR leukemia was 26.1%; in the test on RPMI-8226 leukemia, 44.7%; in the test on OVCAR-8 ovarian it was 80.8%; in the test with OVCAR-5 ovarian, 104%; in the test on OVCAR-4 ovarian, 95.3%; with SK-OV-3 ovarian, 104%. The growth is -2.09% (active) in the test with IGROV1 ovarian, 95.5% in the test with OVCAR-3 ovarian, 69.8% in the test on HS 578T breast and 83.8% in the test with NCI/ADR-RES ovarian.
For the molecule `C[n+]1c(/C=C/c2c(O)ccc3ccccc23)ccc2ccccc21`, the growth was -36.2% (active) with SR leukemia; 3.79% (active) in the test with RPMI-8226 leukemia; 21.3% with OVCAR-8 ovarian; 77.3% in the test on OVCAR-5 ovarian; 28.3% with OVCAR-4 ovarian; 50.6% in the test with SK-OV-3 ovarian. In addition, the growth in the test on IGROV1 ovarian is 45.2%; with OVCAR-3 ovarian, -20.5% (active); with HS 578T breast, 55.7%; in the test on NCI/ADR-RES ovarian, 25.2%.
Consider `COc1cc(/C=C/C(=O)c2c(C)nc3ccccc3c2C)ccc1OCCCCOc1cc2c(cc1OC)C(=O)N1CCC[C@H]1C=N2`, for which the growth is -25.1% (active) with SR leukemia; -61.2% (active) in the test with RPMI-8226 leukemia; -7.99% (active) in the test on OVCAR-8 ovarian; -59.6% (active) in the test with OVCAR-5 ovarian; -20.1% (active) in the test with OVCAR-4 ovarian; -50.1% (active) with SK-OV-3 ovarian. Besides, the growth with IGROV1 ovarian is -100% (active); in the test with OVCAR-3 ovarian, -57.1% (active); in the test on HS 578T breast, 39%; in the test on NCI/ADR-RES ovarian, 43.9%.
For `O=C(Nc1ccc(Cl)c(Cl)c1)NS(=O)(=O)c1cnccc1Oc1ccc(F)cc1`, the growth in the test with SR leukemia was 51.2%; with RPMI-8226 leukemia it was -40.7% (active); with OVCAR-8 ovarian it was 55.4%; with OVCAR-5 ovarian it was 82.7%; in the test with OVCAR-4 ovarian, 52%; in the test on SK-OV-3 ovarian, 88.7%. Moreover, the growth in the test on IGROV1 ovarian was 71.7%; in the test on OVCAR-3 ovarian it was 8.22% (active); in the test with HS 578T breast, 86%; with NCI/ADR-RES ovarian, 53.3%.
On to `C=C1c2nc3ccccc3n2C=C(c2ccc(Cl)cc2)N1Cc1ccccc1`, for which the growth was 23.7% in the test on SR leukemia; 35.3% in the test on RPMI-8226 leukemia; 75.6% with OVCAR-8 ovarian; 99.9% in the test on OVCAR-5 ovarian; -8.06% (active) in the test on OVCAR-4 ovarian; 83.4% in the test on SK-OV-3 ovarian. The growth in the test with IGROV1 ovarian is 106%; with OVCAR-3 ovarian it was 92.2%; with HS 578T breast, 87%; in the test with NCI/ADR-RES ovarian, 79.4%.
For `C=C[C@@H]1C[C@@H]2Cc3cc(Cl)ccc3N1O2`, the growth with SR leukemia is 92.4%; with RPMI-8226 leukemia, 84.9%; with OVCAR-8 ovarian, 99.4%; in the test with OVCAR-5 ovarian, 97.8%; in the test with OVCAR-4 ovarian, 102%; in the test with SK-OV-3 ovarian, 101%. Further, the growth in the test on IGROV1 ovarian was 112%; with OVCAR-3 ovarian, 109%; in the test with HS 578T breast, 97.1%; in the test on NCI/ADR-RES ovarian, 101%.
As to `O=[N+]([O-])c1cnc(Sc2ccncn2)s1`, the growth with SR leukemia was -69.7% (active); in the test on RPMI-8226 leukemia, -64.1% (active); in the test on OVCAR-8 ovarian, 73.3%; with OVCAR-5 ovarian it was 94.1%; in the test on OVCAR-4 ovarian, 53.9%; in the test with SK-OV-3 ovarian, 114%. Besides, the growth is -80.7% (active) in the test on IGROV1 ovarian, -95.5% (active) in the test with OVCAR-3 ovarian, 58% with HS 578T breast and 67% in the test on NCI/ADR-RES ovarian.
Regarding `O=C1/C(=C/c2ccccc2)CN(C(=O)CCN2CCC(=NO)CC2)C/C1=C\c1ccccc1`, the growth with SR leukemia was 7.97% (active); in the test with RPMI-8226 leukemia, -28.6% (active); with OVCAR-8 ovarian, 13.6%; in the test on OVCAR-5 ovarian it was 5.29% (active); in the test with OVCAR-4 ovarian, 15.3%; with SK-OV-3 ovarian, 77.5%. The growth in the test with IGROV1 ovarian is -5.65% (active); in the test with OVCAR-3 ovarian, -27% (active); in the test with HS 578T breast, 17%; with NCI/ADR-RES ovarian, 14.6%.
